# Rab9 prom act: activators of Rab9 promoter | Huh7 Rab9 promoter-luciferase reporter, luminescence, 24 h | Potency, µM (series often up to 9.22 µM), hits mostly activators | hit rate 2.8% among 320,000; further: nearly all actives have a fitted effect of over 60% in size
#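 Huh7 reporter line, Rab9 promoter upstream of luciferase. Compound exposure 24 h at 37 °C in reduced-serum medium with 10% FBS. Read-out: luminescence.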
# ELG1 repair inh: ELG1-dependent DNA repair inhibition | HEK293T ELG1-luciferase reporter, luminescence, 16 h; DNA damage induced by 5-fluorouridine | Potency, µM (titrated, usually from 46.1 µM), most hits filed as inhibitors | hit rate 2.3% among 330,000 | AID 504467; further: nearly all actives have a fitted effect of over 55% in size
#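 Step one: seed 2,000 cells per well. Step two: pin-transfer compound or DMSO alongside 5-fluorouridine. Step three: incubate 16 hr, 37 °C, 5% CO2. Step four: add ONE-Glo, wait 30 min, read luminescence.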
# NPC1 promoter act: activates the NPC1 promoter; Huh7 NPC1 promoter luciferase reporter, 24 h; Potency, µM (top dose mostly 9.22 µM), hits mostly activators; hit rate 2.4% among 320,000; further: nearly all actives have a fitted effect of over 60% in size
#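 Readout is luciferase luminescence, reflecting NPC1 promoter activation in stably transfected Huh7 cells after 24 h compound exposure at 37 °C in reduced-serum medium with 10% FBS.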
# ELG1 genotox: inducers of genotoxicity in HEK293T ELG1-luciferase cells | HEK293T ELG1-luciferase reporter, luminescence, 16 h | AID 504466 | hit rate 1.3% among 330,000 | Potency, µM (doses to about 46 µM), usual class: activators; further: nearly all actives have a fitted effect of over 60% in size
#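 Genotoxicity was scored as increased ELG1-luciferase reporter signal, measured by ONE-Glo luminescence (30 min, room temperature). Compound or vehicle exposure of the HEK293T reporter cells lasted 16 hr at 37°C.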
# SMN2 splice enh: enhancers of SMN2 splice variant expression | HEK293 SMN2-luciferase splicing reporter, luminescence, 30-36 h | Potency, µM (titrated, usually from 46.1 µM), usual class: activators | hit rate 2.8% among 210,000 | AID 1458; further: nearly all actives have a fitted effect of over 55% in size
#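 HEK293 cells carry an SMN2 […]–luciferase reporter in which exon 7 inclusion puts luciferase in frame. Cells were plated 10-12 h before compound addition, then incubated 30-36 h at 37C. ONE-Glo luminescence was read; sodium butyrate at 4.5 mM final served as control.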
# FLuc counter: inhibits or activates purified firefly luciferase, miR-21 counter-screen; P08659; purified FLuc, Km substrates, luminescence inhibition; Potency, µM (series often up to 57.5 µM), most hits filed as inhibitors; hit rate 6.9% among 360,000; further: nearly all actives have a fitted effect of over 55% in size
# Target sequence (P08659 whole entry, looked up): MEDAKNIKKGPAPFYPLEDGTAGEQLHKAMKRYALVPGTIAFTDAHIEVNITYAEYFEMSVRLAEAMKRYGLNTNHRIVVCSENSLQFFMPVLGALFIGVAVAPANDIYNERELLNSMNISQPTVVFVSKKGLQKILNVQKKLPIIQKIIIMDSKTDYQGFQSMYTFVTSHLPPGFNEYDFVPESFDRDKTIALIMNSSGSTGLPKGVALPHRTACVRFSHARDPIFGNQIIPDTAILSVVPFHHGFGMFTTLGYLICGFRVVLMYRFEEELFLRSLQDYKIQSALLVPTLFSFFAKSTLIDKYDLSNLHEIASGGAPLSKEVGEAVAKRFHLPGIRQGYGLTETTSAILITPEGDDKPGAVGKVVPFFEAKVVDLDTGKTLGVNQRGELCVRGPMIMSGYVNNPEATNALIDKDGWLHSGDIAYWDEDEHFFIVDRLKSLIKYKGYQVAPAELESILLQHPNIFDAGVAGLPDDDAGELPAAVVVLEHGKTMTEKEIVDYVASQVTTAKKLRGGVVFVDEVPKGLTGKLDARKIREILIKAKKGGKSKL
#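 Purified P. pyralis luciferase, 10 nM final, with Km-level 10 uM D-luciferin and 10 uM ATP in 50 mM Tris acetate pH 7.5, 10 mM Mg acetate, 0.01% Tween-20, 0.05% BSA; 6-point qHTS titration about 60 µM downward; luminescence read.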
# A number is an active result; - = inactive; ? = inconclusive; . = no result shown; [ ] = another dose, or the depositor's remark. Shown are actives, neighbours in structure and some others; about 9.4% of the full set was active somewhere. The call rests on the fitted dose curve; in most records, active means well fitted curve in the direction sought with a large enough effect; inconclusive means small, poorly fitted or top-dose-only effect, or another doubt; inactive means no such curve, though single readings can be large; an effect the other way counts as inactive or inconclusive.
SMILES,Rab9 prom act,ELG1 repair inh,NPC1 promoter act,ELG1 genotox,SMN2 splice enh,FLuc counter
COc1ccc2c(C)c(CCC(=O)NCc3ccc(C)cc3)c(=O)oc2c1,.,.,.,.,-,-
Cc1cc(C(=O)CN2C(=O)C(=O)N(Cc3ccccc3)C2=O)c(C)n1-c1ccccc1F,-,-,-,-,-,19µM
O=C(COC(=O)C12CC3CC(CC(O)(C3)C1)C2)Nc1ccc(Cl)cc1F,1.3µM,?,?,?,.,7.6µM
N/C(=N\OC(=O)c1cc(Cl)ccc1Cl)c1ccccn1,5µM,?,?,?,5µM,1.5µM
O=C(COc1ccccc1C(=O)NCc1ccccn1)Nc1ccc(Br)cc1,-,16µM,-,-,-,?
N/C(Cc1cccs1)=N\OC(=O)COc1ccc(Br)cc1Cl,-,?,?,?,-,11µM
CCOc1ccc(NC(=O)Nc2cccn(Cc3ccccc3)c2=O)cc1,-,?,-,-,-,9.5µM
Cc1cc(/C=C2/C(=N)N3C(c4ccccc4)=CSC3=NC2=O)c(C)n1-c1ccccc1,-,?,-,-,-,2.4µM
Cc1ccc2[nH]c(C(=O)Nc3ccc(F)cc3)cc2c1,?,?,?,-,.,?
COc1ccc(N2CCN(S(=O)(=O)c3c(C)nc4sc(C)cn4c3=O)CC2)cc1,.,.,.,.,.,-
O=C(CCCn1c(=O)[nH]c2ccsc2c1=O)N1CCN(c2cccc(C(F)(F)F)c2)CC1,.,.,.,.,-,-
CCc1c(C)nc2cc(-c3ccc(Cl)cc3)[nH]n2c1=O,?,?,3.98µM,?,.,8.49µM
Cc1ccc(C)c(S(=O)(=O)NCC(c2ccco2)S(=O)(=O)c2ccc(F)cc2)c1 (stereo not drawn),.,.,.,.,.,-
COC(=O)N1CCC2(CCCN(c3ccccn3)C2)CC1,.,.,.,.,-,.
COCCN1CCN(C(=O)c2ccc3nc(Cc4ccc(OC)c(OC)c4)oc3c2)CC1,-,-,-,-,.,-
O=C(O)C1=C/C(=C(/c2ccccc2)c2cc(C(=O)O)c(O)c3ccccc23)c2ccccc2C1=O,.,.,.,.,-[9.22 µM],.
O=C(Nc1ccccc1)Nc1nnc(CSCc2ccccc2Cl)s1,-,?,-,-,-,-
Cc1ccc(-c2ccc(=O)n(CC(=O)NC(C)c3ccccc3)n2)cc1 (stereo not drawn),.,.,.,.,.,-
COc1ccc(-c2cc(C(F)(F)F)n3nc(C(=O)N(C)Cc4ccccc4)cc3n2)cc1OC,-,21µM,-,-,-,-
COc1ccc(-n2c(C)cc(C(=O)CN3C(=O)c4ccccc4C3=O)c2C)cc1,-,?,-,-,-,15µM
COc1ccc(C(=O)Nc2ccc(CN3CCOCC3)cc2)cc1Br,-,-,-,-,.,15µM
CCOc1ccc(OCCCC(=O)ON=C(N)c2ccccc2Cl)cc1,-,-,-,-,.,-
Cc1cc(C)cc(N2CCn3c2nc2c3c(=O)n(Cc3c(F)cccc3Cl)c(=O)n2C)c1,.,.,.,.,.,-
CCC(C)NC(=O)c1ccc2c(=O)n3c(nc2c1)CCCCC3 (stereo not drawn),.,.,.,.,-,-
COc1ccccc1-c1ccc(SCc2cccc(F)c2)nn1,-,?,-,-,-,23.9µM
SMILES,Rab9 prom act,ELG1 repair inh,NPC1 promoter act,ELG1 genotox,SMN2 splice enh,FLuc counter
CN1c2ccccc2C(C)(C)C12CC(c1ccc(S(=O)(=O)N3CCCCC3)cc1)=NO2 (stereo not drawn),-,-,-,-,1.12µM,-
COc1ccc(/C(C)=N/OCC(=O)N=Nc2c(O)[nH]c3ccc(Br)cc23)cc1,-,?,-,-,-,-
CCCCN1C=CC(=C2N=c3cccc([N+](=O)[O-])c3=N2)C=C1,?,?,?,?,11µM,21µM
CCOc1ccccc1NCc1cc(=O)oc2cc(C)ccc12,-,-,-,-,.,?
CC1CCN(CCCNC(=O)c2cc(Sc3ccc(F)cc3)nc3ccccc23)CC1,.,.,.,.,.,-
Cc1ccc(-n2ncc(C(=O)NCCc3ccsc3)c2C2CCN(C(=O)OC(C)(C)C)CC2)c(C)c1,.,.,.,.,.,-
CCC(C(=O)N1CCN(c2ccccc2F)CC1)n1nc(C)c2sc3ccccc3c2c1=O (stereo not drawn),.,.,.,.,.,15µM
CSc1nsc2nc(=O)c(/C=C3\C=Nc4ccccc43)c(N)n12,-,?,-,?,-,16.9µM

# Screening data (PubChem)
